About 85 (7%) of roughly 1,200 compounds were called active. What follows is part of a selection rich in actives, with near analogues and random picks from the rest. Unmarked numbers belong to inactive results. Calls come from the whole dose curve.
Potency is the fitted concentration of half-maximal effect.

Chain of Beta-2 adrenergic receptor (Homo sapiens) (P07550 whole entry, looked up): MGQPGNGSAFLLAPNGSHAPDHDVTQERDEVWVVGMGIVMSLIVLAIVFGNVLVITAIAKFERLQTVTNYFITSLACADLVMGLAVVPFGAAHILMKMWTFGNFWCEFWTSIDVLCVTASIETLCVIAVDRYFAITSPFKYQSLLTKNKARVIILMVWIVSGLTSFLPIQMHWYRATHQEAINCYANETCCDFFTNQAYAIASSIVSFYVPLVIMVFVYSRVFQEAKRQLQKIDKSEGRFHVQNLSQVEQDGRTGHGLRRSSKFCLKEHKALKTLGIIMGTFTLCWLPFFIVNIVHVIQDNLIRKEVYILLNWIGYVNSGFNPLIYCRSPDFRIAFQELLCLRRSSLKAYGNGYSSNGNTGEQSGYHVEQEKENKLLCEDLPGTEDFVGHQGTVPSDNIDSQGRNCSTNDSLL

The target of this experiment is Beta-2 adrenergic receptor (Homo sapiens) (UniProt P07550). Kind of experiment: qHTS assay of beta-arrestin-biased ligands of beta2-adrenergic receptor: Hit Validation with GloSensor. For activation: 0% is about no effect. Particulars: W9-Glo22F cells, GloSensor cAMP luminescence, beta2AR agonism; activation: at 46.1 µM (top of the series). An outline of the steps:
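W9-Glo22F cells plated and incubated overnight at 37 deg C, 5% CO2, then compounds pinned in. GloSensor reagent added, 10 min at room temperature, luminescence read.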
On to `CCN(CC)S(=O)(=O)c1ccc(N=Nc2c(C)[nH]n(C(N)=S)c2=O)cc1`, for which the “activation” value is -1.01%.

`COc1cc(/C=N/Nc2ccc(F)cc2F)cc(OC)c1O`: the “activation” value is 0%.

For `COC(=O)CSc1ccc2nnc(-c3ccc(OC)c(OC)c3)n2n1`, the Potency was 25.9 µM (active).

For `C=C(C)c1cccc(C(C)(C)NC(=O)NC2CCN(Cc3ccccc3)CC2)c1`, the “activation” value is 0.306%.

For the compound `O=C(C[C@H]1C[C@H](C(=O)N2CCCCC2)[C@@]2(CCc3ccccc3)c3[nH]c4cc(-c5ccco5)ccc4c3CCN2C1=O)NCCC1=CCCCC1`, the “activation” value is 0.306%.

In the case of `CC(C)N(Cc1cc2ccccc2[nH]c1=O)C(=O)C1CCCCC1`, the “activation” value is 0.306%.

Regarding `C[C@H](CO)N1C[C@H](C)[C@@H](CN(C)Cc2ccccc2)Oc2c(NC(=O)Cc3ccccc3)cccc2C1=O`, the “activation” value was 0.306%.

With `Cc1cc(C)n(-c2nc(NC(C)(C)C)nc(NC(C)(C)C)n2)n1`, the “activation” value was -1.01%.

With `Cc1ccc2nc(C)c(C(=O)N/N=C/c3cccs3)n2c1`, the “activation” value was 0%.

In the case of `N=c1n(Cc2ccccc2)c2ccccc2n1Cc1ccccc1`, the “activation” value was 0.153%.

As to `C=CC[n+]1c(-c2ccc(C)cc2)csc1NNC(=O)Nc1ccccc1`, the “activation” value is 0.306%.

Regarding `CCC(=O)N1CCC2(CC1)Oc1ccc(Cl)cc1C(=O)C21CC(c2ccccc2)=NO1` (stereo unspecified), the Potency was 23.1 µM (active).

Regarding `O=C(NCC1CCCO1)c1ccc(CS(=O)(=O)c2ccc(Br)cc2)o1` (stereo unspecified), the “activation” value was -1.01%.

Consider `COc1ccc(C(C)NC(=O)c2ccc(Br)cc2)cc1OC` (stereo unspecified), for which the “activation” value is 4.96%.

Take `COC(=O)c1cc2sc(Cl)cc2n1CC(=O)Nc1ccc(OC)c(OC)c1OC`: the “activation” value is 0%.

As for `CC(=O)Oc1ccc2cc(-c3ccccc3)c(=O)oc2c1`, the “activation” value was 0.306%.

In the case of `Cc1cc(-c2n[nH]c(=S)n2/N=C/C(Br)=C/c2ccccc2)n[nH]1`, the “activation” value is 0%.

On to `CCCCCC(=O)Nc1cccc(C2=NOC3(C2)C[C@@H](C(N)=O)N(C(=O)CC(c2ccccc2)c2ccccc2)C3)c1` (stereo partly specified), for which the “activation” value is 0%.

As for `NC(=S)N/N=C1\CC(c2ccc3c(c2)OCCCO3)Oc2ccc(F)cc21` (stereo unspecified), the Potency is 11.6 µM (active).

Regarding `O=C(Nc1ccc(Cl)cc1)/C(=C/c1cccc(O)c1)c1nc2ccccc2s1`, the “activation” value was -2.33%.

As to `c1ccc(CCNc2nc(-c3ccccn3)cs2)cc1`, the “activation” value was 7.28%.

As for `Oc1ccc(/C=N/NC(=S)NC2CC3CCC2C3)cc1` (stereo unspecified), the “activation” value was 7.28%.

As to `COc1cccc(NC(=S)N/N=C2\CC(C)(C)Oc3ccc(O)cc32)c1`, the Potency was 25.9 µM (active).

With `CN(c1ccccc1)S(=O)(=O)c1ccc(C(=O)Nc2nccs2)cc1`, the “activation” value is 0.459%.

With `O=C(COc1ccc2ccccc2c1)Nc1ccc(Br)cc1C(=O)O`, the “activation” value is 0%.

On to `C/C(=N\NC(=S)NC(C)C)c1ccc(Cl)s1`, for which the “activation” value was -0.153%.

For `CNc1cc(C)nc(-n2nc(C)cc2C)n1`, the “activation” value was -2.33%.

`Cc1ccc(/C=C2/C(=O)N(c3ccccc3)C(=S)N2C)o1`: the “activation” value is -1.16%.

Take `Cc1cccc(N=C2NC(=O)/C(=C/c3cccs3)S2)c1`: the Potency is 1.03 µM (active).

Regarding `O=[N+]([O-])c1ccc(O)c2ncccc12`, the “activation” value is 0.306%.

In the case of `COc1ccc(/C(C)=N/Nc2nc3ccccc3nc2C)cc1OC`, the Potency was 25.9 µM (active).
